Assay outcomes (PubChem)
Marburg entry inh = inhibitors of Marburg virus binding or cell entry | Potency, µM (doses to about 37.8 µM), for inactives: at the highest dose activity change, negative = inhibition, actives largely listed as inhibitors | Marburg virus pseudotyped entry inhibition, cell reporter | AID 540276 | actives 1.8% (n = 300,000); calls by dose curve; tested in HEK293 cells; also: potency is read from the fitted curve at half-maximal effect
Lassa entry inh = blocks Lassa virus binding to or entry into cells. Lassa virus pseudotype entry inhibition, cell reporter. Potency, µM (doses to about 37.9 µM), for inactives: at the highest dose activity change, negative = inhibition, hits mostly inhibitors. actives 1.2% (n = 300,000); calls by dose curve; tested in HEK293 cells; also: potency is read from the fitted curve at half-maximal effect; nearly all actives have a fitted effect of over 50% in size
VACV Venus inh = inhibitors of vaccinia virus (Venus reporter) | Vaccinia virus Venus reporter expression, fluorescence | Potency, µM (titrated, usually from 36.5 µM), for inactives: at the highest dose activity change, negative = inhibition, hits mostly inhibitors | actives 0.46% (n = 330,000) | AID 720580; calls by dose curve; tested in A549 cells; also: potency is read from the fitted curve at half-maximal effect; nearly all actives have a fitted effect of over 30% in size
FMDV antiviral = blocks foot and mouth disease virus; Potency, µM (highest dose often 57.9 µM), for the others: top-dose activity change, negative = inhibition, hits mostly inhibitors; FMDV antiviral cell-based qHTS; actives 1.2% (n = 410,000); calls by dose curve; tested in HEK293T cells; also: read-out not given here; potency is read from the fitted curve at half-maximal effect; nearly all actives have a fitted effect of over 45% in size
HCMV inh = human cytomegalovirus inhibition | HFF cells, HCMV-luciferase reporter, 72 h; hits give low values | activity change, negative = inhibition, % at 57.5 µM | actives 4.5% (n = 410,000); in the data active = activity change below about -60%; inconclusive = no clear call, values can overlap the other calls; inactive = above about -39%
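Inhibition of viral replication was scored as loss of reporter luminescence in HFFs infected with HCMV-luciferase (MOI 1 PFU/cell) for 72 h; compounds tested at 2 doses, normalized to buffer and Salinomycin controls.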
Vaccinia mCherry = inhibitors of vaccinia virus infection (mCherry reporter signal); Vaccinia virus mCherry reporter infection, fluorescence; Potency, µM (titrated, usually from 36.5 µM), inactives show at the highest dose activity change, negative = inhibition, usual class: inhibitors; actives 0.63% (n = 310,000); AID 720579; calls by dose curve; tested in A549 cells; also: potency is read from the fitted curve at half-maximal effect; nearly all actives have a fitted effect of over 35% in size
The depositor's hits bear a star; i = inactive; ? = inconclusive; . = no result shown; [ ] = another dose, or the depositor's remark. The list is not random: actives were taken first. Their share in the collection is about 6.5%. % is scaled to controls: 0 for no effect and ±100 for the full control effect.

SMILES	Marburg entry inh	Lassa entry inh	VACV Venus inh	FMDV antiviral	HCMV inh	Vaccinia mCherry
CC(C)c1nnc(NC(=O)CS(=O)(=O)Cc2ccccc2)s1	7%[46.1 µM]	12%[46.1 µM]	-10%	6%	-9	0%
COc1ccc(N=Nc2cc(C)c(O)c(CN3CCCCC3)c2)cc1	-26%[46.1 µM]	5%	-7%[7.34 µM]	23%	-16	?
CC1=C(C(=O)Nc2ccccc2)C2(CCCCC2)C(C#N)=C(SCC(N)=O)N1	0%	-7%	-9%	-10%	10	i
CCN(CC)CCNC(=O)c1ccc(NC(=O)c2ccccc2-c2ccc(C(F)(F)F)cc2)cc1	2.8µM*	?	-20%	-11%	-23	-29%
Cn1nc(-c2ccncc2)nc2c(=O)n(C)c(=O)nc1-2	.	.	1µM*	.	.	0.89µM*
CCc1nc(SCC(=O)Nc2ccc(NC(C)=O)cc2)n[nH]1	14%[46.1 µM]	7%[46.1 µM]	-2%	11%	24	-14%
CN1CCN(c2ccc(C(=O)c3ccc(Br)cc3)cc2[N+](=O)[O-])CC1	7.9µM*	16%	-19%	?	-68*	-18%
O=C(c1cccc(Cl)c1)N1CCC(c2nc3c(nnn3Cc3ccc(F)cc3F)c(=O)[nH]2)CC1	-3%[46.1 µM]	-23%[46.1 µM]	-26%	-23%	-12	-28%
O=C(NCCCn1ccnc1)[C@H](Cc1ccccc1)N1C(=O)c2ccccc2C1=O	1%	.	.	.	.	.
Cc1cccc2c1-c1sc(C(=O)NCCCN3CCN(c4ccccc4F)CC3)cc1CO2	11µM*	.	-23%	?	-108*	-14%
COC(=O)c1scc(-c2ccc(C)cc2)c1S(=O)(=O)N1CCN(c2cccc(Cl)c2)CC1	.	0%[46.1 µM]	7%	-30%	-29	-6%
O=C(NCc1cccnc1)/C(=C\c1ccc(-c2ccc(Br)cc2)o1)S(=O)(=O)c1ccccc1	?	13µM*	10µM*	3.2µM*	-103*	?
CC1=NN(c2nc(-c3ccc(C)cc3)cs2)C(=O)C1N=Nc1cccc(O)c1 (stereo not given)	?	3%	8%	-27%	-25	-5%
O=C(Nc1ccc(Cl)cc1)Nc1nnc(CSCc2ccc(Cl)cc2)s1	.	.	.	?	-67*	.
Cc1cc(=O)[nH]c2nnc(SCc3ccccc3F)n12	.	-13%[46.1 µM]	-15%	-1%	3	i
c1ccc(CCNc2ccnc3cc4ccccc4cc23)cc1	?	.	?	14µM*	-101*	?
CNCCC[C@]12CC[C@H](C3=C1CCCC3)C1CCCCC12 (stereo not given in full)	4.6µM*	.	.	.	.	.
CNC[C@@H](CC1CCCCC1)NC[C@H](CC(C)C)NCCc1cccc(C(F)(F)F)c1	.	.	?	?	-99*	14µM*
O=C(N/N=C/c1ccccc1Cl)c1[nH]c2ccc(Br)cc2c1-c1ccccc1	2.5µM*	?	i	-19%	-18	?
COc1cc(/C=N/O)c(Br)cc1OCC(=O)Nc1ccccc1C	?	19%	-28%	1%	7	-3%
O=S(=O)(c1ccc(-c2csc(-c3cccnc3)n2)cc1)N1CCCCC1	?	-3%	.	?	-62*	.
Cc1nc(N2CCC(C)CC2)c2c(C)c(C(=O)Nc3cccc(C(F)(F)F)c3)sc2n1	?	-11%	-23%	?	11	i
CC(=O)Nc1cccc(Nc2cc3c(cn2)cc(-c2cnn(C)c2)n3Cc2ccccc2)c1	.	.	.	.	-32	.
O=C(OCCN1C(=O)c2cccc3c(N4CCOCC4)ccc(c23)C1=O)c1ccc(Cl)cc1Cl	?	?	-21%	16µM*	-29	?
COc1ccc(-c2noc(CSc3nc4ccccc4[nH]3)n2)cc1OC	-35%[46.1 µM]	-17%[46.1 µM]	-12%	?	-60*	-14%
SMILES	Marburg entry inh	Lassa entry inh	VACV Venus inh	FMDV antiviral	HCMV inh	Vaccinia mCherry
Cc1cc(C)nc(NC(=NCCc2c[nH]c3ccccc23)NC(=O)Nc2ccccc2)n1	15µM*	?	?	0%	?	?
COc1ccc(NC(=O)c2ccccn2)cc1	?	?	-12%	11µM*	.	.
Clc1ccccc1C1=Nn2c(nnc2-c2ccncc2)SC1	-20%	8%	-14%	-25%	-76*	-28%
O=C(NC1CCCCCC1)C1CCN(C(=O)N2CCOc3ccc(Cl)cc32)CC1	.	?	-21%	-5%	10	-11%
Cc1sc2ncnc(N3CCN(C(=O)c4ccco4)CC3)c2c1C	?	?	-20%	-21%	-67*	-5%
COC(=O)[C@@H]1[C@@H](CO)[C@@H]2Cn3c(ccc(Br)c3=O)[C@H]1N2CCc1ccccc1	.	.	.	.	12	.
CON(C)C(=O)CCN(C(=O)OC(C)(C)C)c1ccccc1	.	.	-5%	0%	-37	i
Cc1nc2c(o1)CCc1ccccc1[C@H]2O	11%	.	.	.	.	.
Cc1ccc2c(c1)-c1c(ssc1=S)C(C)(C)N2C(=O)CSc1nncn1C	?	?	-26%	?	-3	.
c1ccc(-c2nnc(SCc3nc4ccccc4[nH]3)n2Cc2ccco2)nc1	-20%	-2%	.	?	-64*	.
Cc1c(N)cc[n+](CC(=O)c2ccccc2)c1C	-30%[46.1 µM]	-18%	-15%	-12%	-76*	-4%
CCNC(=S)N/N=C/c1cccc(OCc2c(F)cccc2Cl)c1	?	9.2µM*	-27%	?	?	-7%
COc1ccc(-c2c(C)[nH]n3c(=O)c(Cc4ccccc4)c(C)nc23)cc1	?	?	?	-20%	-88*	?
NC(=S)N=Nc1c(O)[nH]c2ccccc12	4%	?	?	-9%	-14	13µM*
COc1cc(NC(=O)N2CCc3nc(Nc4cc(Cl)cc(Cl)c4)ncc3C2)cc(OC)c1OC	.	.	?	-29%	-25	?
O=c1[nH]c(C2CCN(S(=O)(=O)/C=C/c3ccccc3)CC2)nc2c1nnn2Cc1ccc(F)cc1	7.9µM*	?	-23%	1%	40	?
COC(=O)C1(C(=O)OC)CC=CCc2ccccc2[C@H]1C[N+](=O)[O-]	3%[14.2 µM]	.	.	.	.	.
CN(CC1CCCCC1)[C@@H]1CC[C@@]23CCCN2C(=O)CCC[C@H]3[C@H]1Cc1ccccc1	.	.	.	.	27	.
Cc1ccc(-c2cc(C(=O)N3CCC(C)CC3)c3ccccc3n2)cc1	.	.	.	27%	-71*	.
Cc1ccc(NC(=O)c2cc3c(=O)[nH]c4ccccc4c3n2C)cc1F	2%[46.1 µM]	?	-2%	-7%	-18	8%
COc1ccc(NC(=O)CCc2nnc3n(Cc4ccccc4Cl)c(=O)c4ccccc4n23)cc1	-3%[46.1 µM]	.	-14%	5%	-16	-15%
